Measurements: PubChem BioAssay (Tox21)
“And” between values parts separate entries of the source, which are not always exact repeats. Equal entries are not always repeated. Records with an inconclusive call do not appear. Where a call stands in place of a potency, no number is given. Some structures have more than one record in an assay (separate samples or runs), and their calls can disagree. The source made the active and inactive calls. Unless noted, the call rests on the fitted dose curve; in most records, active means well fitted curve in the direction sought with a large enough effect in the repeat runs; inconclusive means weak or mixed curves; inactive means no such curve, though single readings can be large; an effect the other way counts as inactive or inconclusive.

Legend:
[1] = qHTS assay to identify small molecule antagonists of the estrogen related receptor (ERR) signaling pathway from Tox21 library - cell viability counter screen (AID 1224834); further: nearly all actives have a fitted effect of over 30% in size; further: potency means the concentration at half of the fitted maximal effect
Outline: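 Viability readout (CellTiter-Fluor fluorescence, 30 min at 37 C) multiplexed with the ERR assay; cells treated 17.5 h at 37 C with compounds delivered in DMSO.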

[2] = biological target: Luciferin 4-monooxygenase (Photinus pyralis) (UniProt P08659); test: qHTS assay to identify small molecule inhibitors of firefly luciferase (AID 1224835); further: nearly all actives have a fitted effect of over 25% in size; further: potency means the concentration at half of the fitted maximal effect
Outline: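 Inhibition of purified Photinus luciferase is measured by luminescence. Substrate levels (D-luciferin, ATP) sit at their KM values. Each compound is tested in a concentration series.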

[3] = qHTS assay to identify small molecule antagonists of the constitutive androstane receptor (CAR) signaling pathway - cell viability counter screen (AID 1224837); further: series mostly up to about 92 µM; nearly all actives have a fitted effect of over 45% in size
Outline: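 Fluorescence from CellTiter-Fluor served as the viability signal. Human hepatoma HepG2 cells stably bearing hCAR and CYP2B6-2.2kb received compound plus CITCO (50 nM final) for 23 hr.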

[4] = biological target: Nuclear receptor subfamily 1 group I member 3 (Homo sapiens) (UniProt Q14994); test: qHTS assay to identify small molecule antagonists of the constitutive androstane receptor (CAR) signaling pathway (AID 1224838);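 further: HepG2 cells stably expressing hCAR with CYP2B6 luciferase reporter stimulated by CITCO; nearly all actives have a fitted effect of over 40% in size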
Outline: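 Quantitative HTS in double-stable HepG2-CYP2B6-hCAR cells. After 4 h plating, cells get compound (15 concentrations) and CITCO at 50 nM final, incubate 24 h at 37 C, then ONE-Glo luminescence is read.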

[5] = biological target: Nuclear receptor subfamily 1 group I member 3 (Homo sapiens) (UniProt Q14994); test: qHTS assay to identify small molecule agonists of the constitutive androstane receptor (CAR) signaling pathway (AID 1224839); further: nearly all actives have a fitted effect of over 15% in size; further: potency means the concentration at half of the fitted maximal effect;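 on activation: HepG2 cells stably carrying human CAR and a CYP2B6 luciferase reporter; series mostly up to about 92 µM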
Outline: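 Readout: firefly luciferase luminescence via ONE-Glo. System: HepG2 double-stable for hCAR and CYP2B6-2.2kb. Conditions: 15-point compound titration, PK11195 at 0.75 uM final, 24 h incubation.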

[6] = qHTS assay to identify small molecule antagonists of the estrogen related receptor signaling pathway with the pleiotropic PPARgamma coactivator (PGC) from Tox21 10K library - cell viability counter screen (AID 1224840; active means well fitted cell-killing curve with a large enough effect in the repeat runs, not every such curve was filed as active; further: nearly all actives have a fitted effect of over 40% in size)
Outline: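 Compounds in DMSO, alongside positive and negative controls, were pinned onto PGC/ERR cells (2,000 per well). Exposure lasted 17.5 hours at 37 C, followed by a 30-minute CellTiter-Fluor incubation and fluorescence reading.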

[7] = biological target: Thyrotropin receptor (Homo sapiens) (UniProt P16473); test: qHTS assay to identify small molecule agonists of the thyroid stimulating hormone receptor (TSHR) signaling pathway (AID 1224843; calls by dose curve; further: nearly all actives have a fitted effect of over 45% in size)
Outline: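 HEK293 cells stably bearing the thyrotropin receptor were plated at 800 cells/well and challenged with compound (30 min, RT). Accumulated cAMP was quantified via cAMP-d2 competing for cryptate-tagged antibody.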

[8] = qHTS assay to identify small molecule agonists of the hypoxia (HIF-1) signaling pathway - cell viability counter screen (AID 1224844; calls by dose curve; further: nearly all actives have a fitted effect of over 50% in size; further: potency means the concentration at half of the fitted maximal effect)
Outline: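 Luminescent ATP content (CellTiter-Glo, 30 min, room temperature) served as the viability measure in HRE-bla ME-180 cells exposed to compounds for 17 hrs in low-serum medium (0.5% dialyzed FBS).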

[9] = qHTS assay to identify small molecule agonists of H2AX (AID 1224845; active means well fitted activation curve with a large enough effect in the signal ratio in the repeat runs, not every such curve was filed as active; the % refers to the signal ratio)
Outline: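 Phospho-H2AX Ser139 measured by HTRF (ex 320 nm; em 665 and 620 nm) after 24 hr antibody incubation. Compounds, 15 concentrations, 0.76% DMSO, were applied to CHO-K1 cells for 3hr at 37C before lysis.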

[10] = qHTS assay to identify small molecule agonists of the hypoxia (HIF-1) signaling pathway (AID 1224846; active means well fitted activation curve with a large enough effect in the signal ratio in the repeat runs, not every such curve was filed as active; the % refers to the signal ratio)
Outline: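 Measured by blue/green FRET after loading CCF4-AM: beta-lactamase expressed from a hypoxia response element in ME-180 cells. Test agents were delivered in DMSO and left 17 hrs; cells had been plated 5 hrs earlier in low-serum (0.5% dialyzed FBS) medium.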

[11] = qHTS assay to identify small molecule agonists of H2AX - cell viability counter screen (AID 1224847; calls by dose curve; further: nearly all actives have a fitted effect of over 30% in size; further: potency means the concentration at half of the fitted maximal effect)
Outline: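 For this counter screen, overnight-attached CHO-K1 cells received test compounds (15 concentrations, 0.76% DMSO final); 3 hr later at 37C, CellTiter-Glo reagent was added and luminescence recorded after 30 min at room temperature.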

[12] = qHTS RealTime-Glo MT Cell Viability Assay in HepG2 cells - 24 hour (AID 1224867); further: nearly all actives have a fitted effect of over 50% in size
Outline: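 Luminescence read-out: viable HepG2 cells reduce a prosubstrate to a NanoLuc substrate, giving a signal proportional to live cell number. Reads taken at 0, 8, 16, 24, 32 and 40 h of compound exposure at 37 C.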

[13] = qHTS RealTime-Glo MT Cell Viability Assay in HEK293 cells - 32 hour (AID 1224868); further: top concentration of the series differs between compounds; nearly all actives have a fitted effect of over 50% in size
Outline: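 Nonlytic real-time viability readout: viable cells convert prosubstrate to NanoLuc substrate, giving luminescence proportional to live cell number. HEK293, 600 cells/well, compound added after 5 h, continuous culture at 37 C.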

[14] = A CellTox Green Cytotoxicity Assay to monitor cytotoxicity in HEK293 cells - 0 hour (AID 1224869); further: nearly all actives have a fitted effect of over 50% in size
Outline: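 Each value comes from one timepoint of a single continuous run in which HEK293 cells with CellTox Green were exposed to compound for up to 40 h at 37 C, dye fluorescence rising with cell death.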

[15] = qHTS RealTime-Glo MT Cell Viability Assay in HepG2 cells - 40 hour (AID 1224870); further: nearly all actives have a fitted effect of over 50% in size
Outline: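 Real-time viability: cells seeded at 600 per well together with NanoLuc and cell-permeant prosubstrate, compounds added after 5 h incubation. Luminescence tracked at 0, 8, 16, 24, 32 and 40 h of exposure.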

[16] = qHTS assay to identify small molecule agonists of the constitutive androstane receptor (CAR) signaling pathway - cell viability counter screen (AID 1224836); further: series mostly up to about 92 µM; nearly all actives have a fitted effect of over 45% in size
Outline: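 Double-stable HepG2 hepatoma cells (hCAR plus CYP2B6-2.2kb) are treated for 23 h at 37 C with test compounds in 15-point concentration series. PK11195 at 0.75 uM final is co-added. Cell viability is quantified by CellTiter-Fluor.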

[17] = qHTS assay to identify small molecule antagonists of the estrogen related receptor signaling pathway with the pleiotropic PPARgamma coactivator (PGC) from Tox21 10K library (AID 1224841; call rule not given here; further: potency means the concentration at half of the fitted maximal effect)
Outline: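 Compound exposure ran 18 hours at 37 C in PGC/ERR cells (2,000/well) that had first rested 6 hours in a 37 C/5% CO2 incubator. Luciferase activity was then detected with One-Glo after a 30-minute room-temperature step.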

[18] = qHTS assay to identify small molecule agonists of the estrogen related receptor signaling pathway with the pleiotropic PPARgamma coactivator (PGC) from Tox21 10K library (AID 1224842); further: nearly all actives have a fitted effect of over 15% in size; further: potency means the concentration at half of the fitted maximal effect
Outline: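 Luminescence from One-Glo (30 min, room temperature) measured after PGC/ERR cells had 18 h at 37 C with pinned compound (23 nL in DMSO). Cells had been seeded at 2,000 per well and pre-incubated 6 h.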

[19] = qHTS assay to identify small molecule antagonists of the estrogen related receptor (ERR) signaling pathway from Tox21 library (AID 1224848); further: nearly all actives have a fitted effect of over 50% in size; further: potency means the concentration at half of the fitted maximal effect
Outline: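 Reading was by luminescence 30 min after ONE-Glo addition. Before that, ERR cells at 2,000 per well had rested 6 h at 37 C/5% CO2 and then received pin-tooled compounds in DMSO for 18 h at 37 C.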

Sequence of Luciferin 4-monooxygenase (Photinus pyralis) (P08659 whole entry, looked up): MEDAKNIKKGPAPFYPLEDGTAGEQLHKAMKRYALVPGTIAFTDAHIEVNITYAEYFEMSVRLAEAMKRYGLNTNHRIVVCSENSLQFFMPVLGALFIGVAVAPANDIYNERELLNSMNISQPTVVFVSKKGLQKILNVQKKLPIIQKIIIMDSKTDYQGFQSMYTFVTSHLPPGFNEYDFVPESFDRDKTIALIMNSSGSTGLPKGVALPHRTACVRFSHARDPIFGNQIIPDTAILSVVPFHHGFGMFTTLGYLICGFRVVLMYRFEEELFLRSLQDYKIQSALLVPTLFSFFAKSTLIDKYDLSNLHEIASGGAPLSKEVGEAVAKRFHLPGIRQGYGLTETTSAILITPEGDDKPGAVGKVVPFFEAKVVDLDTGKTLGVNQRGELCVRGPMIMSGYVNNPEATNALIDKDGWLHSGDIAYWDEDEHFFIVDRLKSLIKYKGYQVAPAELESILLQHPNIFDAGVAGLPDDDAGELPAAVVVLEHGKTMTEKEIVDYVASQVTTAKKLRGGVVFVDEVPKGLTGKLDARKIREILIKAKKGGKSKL
Sequence of Thyrotropin receptor (Homo sapiens) (P16473 whole entry, looked up): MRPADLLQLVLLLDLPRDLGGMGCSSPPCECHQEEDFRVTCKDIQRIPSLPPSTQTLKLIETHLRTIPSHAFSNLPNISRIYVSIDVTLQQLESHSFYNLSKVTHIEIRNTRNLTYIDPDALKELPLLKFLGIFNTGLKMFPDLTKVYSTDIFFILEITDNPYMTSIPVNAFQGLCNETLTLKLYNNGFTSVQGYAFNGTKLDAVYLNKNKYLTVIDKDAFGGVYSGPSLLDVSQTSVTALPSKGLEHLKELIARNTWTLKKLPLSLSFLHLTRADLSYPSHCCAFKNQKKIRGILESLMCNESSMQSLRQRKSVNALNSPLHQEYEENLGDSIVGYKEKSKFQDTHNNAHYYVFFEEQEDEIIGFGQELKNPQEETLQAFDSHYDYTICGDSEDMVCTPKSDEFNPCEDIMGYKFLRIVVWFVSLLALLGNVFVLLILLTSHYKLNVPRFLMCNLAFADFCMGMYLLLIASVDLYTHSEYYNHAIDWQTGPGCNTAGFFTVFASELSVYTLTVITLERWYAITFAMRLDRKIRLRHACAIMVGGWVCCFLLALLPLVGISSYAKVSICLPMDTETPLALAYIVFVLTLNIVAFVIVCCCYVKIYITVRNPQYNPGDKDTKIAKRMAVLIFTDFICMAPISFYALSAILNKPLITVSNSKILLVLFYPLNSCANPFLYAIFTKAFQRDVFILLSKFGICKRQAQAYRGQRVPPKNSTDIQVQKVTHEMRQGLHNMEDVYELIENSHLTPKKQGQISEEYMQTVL
Sequence of Nuclear receptor subfamily 1 group I member 3 (Homo sapiens) (Q14994 whole entry, looked up): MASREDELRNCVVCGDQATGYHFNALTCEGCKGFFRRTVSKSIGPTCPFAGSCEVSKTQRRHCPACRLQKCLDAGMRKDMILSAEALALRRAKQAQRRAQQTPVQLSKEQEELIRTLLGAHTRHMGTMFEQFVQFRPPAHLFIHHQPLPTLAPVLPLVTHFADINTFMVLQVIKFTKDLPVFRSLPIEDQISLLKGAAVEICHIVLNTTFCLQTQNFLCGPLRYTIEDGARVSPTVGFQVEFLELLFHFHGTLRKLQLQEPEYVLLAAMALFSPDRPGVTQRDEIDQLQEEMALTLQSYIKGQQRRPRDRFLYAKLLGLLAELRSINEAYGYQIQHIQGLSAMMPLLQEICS

SMILES: CCOCCO
- Potency [1]: inactive
- Potency [2]: inactive
- Potency [3]: inactive
- Potency [4]: inactive
- Potency [5]: inactive
- Potency [6]: inactive
- Potency [7]: inactive
- Potency [8]: inactive
- Potency [9]: inactive
- outcome [10]: inactive
- Potency [11]: inactive
- outcome [12]: inactive
- Potency [13]: inactive
- Potency [14]: inactive
- outcome [15]: inactive

SMILES: NC(=O)OCC(COC(N)=O)c1ccccc1
- Potency [1]: inactive
- Potency [2]: inactive
- Potency [16]: inactive
- Potency [4]: inactive
- Potency [5]: inactive
- Potency [6]: inactive
- Potency [7]: inactive
- Potency [8]: inactive
- Potency [9]: inactive
- Potency [11]: inactive
- outcome [12]: inactive
- Potency [13]: inactive
- Potency [14]: inactive
- outcome [15]: inactive

SMILES: CC(=O)CCC(C)C
- Potency [1]: inactive
- Potency [2]: inactive
- Potency [3]: inactive
- Potency [4]: inactive
- Potency [5]: inactive
- Potency [6]: inactive
- Potency [7]: inactive
- Potency [8]: inactive
- Potency [9]: inactive
- outcome [10]: inactive
- Potency [11]: inactive
- outcome [12]: inactive
- Potency [13]: inactive
- outcome [15]: inactive

SMILES: O=C(O)Cc1cccc2ccccc12
- Potency [1]: inactive
- Potency [2]: inactive
- Potency [6]: inactive
- Potency [7]: inactive
- Potency [8]: inactive and 4.36 µM (active)
- Potency [9]: inactive
- outcome [10]: inactive
- Potency [11]: inactive
- outcome [12]: inactive
- Potency [13]: inactive
- outcome [15]: inactive

SMILES: Cc1ccc(O)c(-n2nc3ccccc3n2)c1
- Potency [1]: inactive
- Potency [2]: 2.5 µM (active) and 1.59 µM (active) and 3.09 µM (active)
- Potency [4]: inactive
- Potency [5]: 24.1 µM (active) and 21.7 µM (active) and 8.41 µM (active)
- Potency [6]: inactive
- Potency [17]: inactive
- Potency [18]: 27.1 µM (active) and 8.63 µM (active) and 11.9 µM (active)
- Potency [7]: inactive
- Potency [8]: inactive
- Potency [9]: inactive
- outcome [10]: inactive
- Potency [11]: 100 µM (active) and 89.8 µM (active)
- Potency [19]: inactive
- outcome [12]: inactive
- Potency [13]: inactive
- outcome [15]: inactive

SMILES: COCC(C)N (configuration not stated)
- Potency [1]: inactive
- Potency [2]: inactive
- Potency [4]: inactive
- Potency [5]: inactive
- Potency [6]: inactive
- Potency [7]: inactive
- Potency [8]: inactive
- Potency [9]: inactive
- outcome [10]: inactive
- Potency [11]: inactive
- outcome [12]: inactive
- Potency [13]: inactive
- Potency [14]: inactive
- outcome [15]: inactive

SMILES: O=C(O)CN(CC(=O)O)CC(=O)O
- Potency [1]: inactive
- Potency [2]: inactive
- Potency [4]: inactive
- Potency [5]: inactive
- Potency [6]: inactive
- Potency [17]: inactive
- Potency [18]: inactive
- Potency [7]: inactive
- Potency [8]: inactive
- Potency [9]: inactive
- outcome [10]: inactive
- Potency [11]: inactive
- Potency [19]: inactive
- outcome [12]: inactive
- Potency [13]: inactive
- Potency [14]: inactive
- outcome [15]: inactive

SMILES: NC(=O)N/N=C/c1ccc([N+](=O)[O-])o1
- Potency [1]: inactive and 27.3 µM (active)
- Potency [2]: inactive
- Potency [4]: inactive
- Potency [5]: inactive
- Potency [6]: inactive
- Potency [17]: 24.3 µM (active) and inactive
- Potency [18]: inactive
- Potency [7]: inactive
- Potency [8]: inactive
- Potency [9]: inactive
- Potency [11]: inactive
- Potency [19]: inactive and 48.6 µM (active)
- outcome [12]: inactive
- Potency [13]: inactive
- Potency [14]: inactive
- outcome [15]: inactive
